Screening results as filed in PubChem BioAssay.
These entries were drawn from the full list.
VACV E9 pol inh = blocks vaccinia virus processive DNA synthesis | in vitro processive DNA synthesis, absorbance read-out; hits give low values | normalized absorbance, % (test concentration not listed) | 46,000 compounds, 0.94% hits | AID 493162; in the data active = normalized absorbance mostly below about 85%, no sharp cut-off; inactive = mostly above about 86%
* hit, by the source's call.

SMILES	VACV E9 pol inh
CC1CCN(C(=O)c2cc3c(s2)-c2ccc(Cl)cc2SC3)CC1	95.8
COc1ccc(/C=C/C(=O)Sc2cccc3cccnc23)cc1	119.8
CCc1ccc(-c2nn(-c3ccccc3)cc2/C=N\O)cc1	102.9
CN(Cc1ccccc1)C(=O)COc1cccc2ccccc12	95.3
COc1ccc(-n2cc(-c3ccccc3)c3c(N4CCCCC4)ncnc32)cc1	97.2
CC(=O)Oc1ccn(C)c(=O)c1C#N	100.2
O=C(Nc1ccc2c(c1)OCO2)C1c2ccccc2Oc2ccccc21	98.3
CCOc1ccc(-c2nc3ccc(Br)cc3c(C(=O)O)c2C)cc1	101.1
O=C1/C(=C/c2ccco2)CC(c2ccccc2)C/C1=C\c1ccco1 (configuration not stated)	92.1
